HIF-2a block: HIF-2a reporter inhibitors, primary screen, luminescence, 786-0 RCC cells; 786-0 RCC cells HIF-2a reporter, luciferase luminescence, overnight; inhibition, % at 18.8 µM; 360,000 tested, 0.72% active; AID 624352, 2012;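 active means inhibition of the luminescence signal of 40% or more relative to plate controls, in a single-dose primary screen at 18.75 µM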
TWEAK Fn14 block: inhibitors of TWEAK-Fn14 signaling, primary screen, luciferase reporter cells, uHTS. TWEAK-stimulated Fn14 reporter cells, luciferase luminescence, 8 h. inhibition, % at 10 µM. 360,000 tested, 2% active. AID 1159606, 2016; in the data active means inhibition above about 50%
KKLEB tox: cytotoxicity in KKLEB CF airway cells, primary screen, cytotoxicity control for CF NF-kB inhibitor project, cell-based, uHTS, fluorescence assay plates; KKLEB CF airway cells viability, ATPlite luminescence, overnight; active compounds read low; cells stimulated with P. aeruginosa culture filtrate; activity change (cytotoxicity), % at 5 µM; 360,000 tested, 0.36% active; AID 602141, 2011;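 active means corrected activity change at or below -50% at 5 µM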
CF NFkB block: inhibitors of PAF-induced NF-kB signaling, primary screen, cell-based, GFP fluorescence, uHTS | AID 588850, 2011 | KKLEB NF-kB-GFP reporter, GFP fluorescence overnight | 360,000 tested, 0.86% active | inhibition, % at 5 µM;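 active means at least 50% inhibition at 5 µM, scaled per plate between neutral and stimulator controls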;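 further: PAF is a Pseudomonas aeruginosa culture filtrate used as stimulus; plate controls were PAF-stimulated DMSO wells for no effect and unstimulated DMSO wells for full effect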
Peg3 promoter: Peg3 promoter-driven luciferase inhibitors, primary screen, cell-based, HeLa, luciferase luminescence | HeLa PEG-Prom luciferase reporter, overnight | inhibition, % at 20 µM | 360,000 tested, 1.7% active | AID 588405, 2011;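 active means inhibition of at least 50% at 20 µM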
TROY NFkB inh: inhibitors of TROY-driven NF-kB signaling, primary screen, Q293 LMP1-TROYcd cells, NF-kB luciferase, uHTS | 360,000 tested, 0.98% active | inhibition, % at 10 µM | Q293 LMP1-TROYcd NF-kB luciferase reporter, 4 h;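 active means compounds whose plate-normalised and pattern-corrected inhibition of the luciferase reporter signal at the single screening dose is 50% or more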
Numbers without * were called inactive; / = no result shown. Sampled rows, rich in hits. Any-hit rate of the full collection: about 4%.

SMILES	HIF-2a block	TWEAK Fn14 block	KKLEB tox	CF NFkB block	Peg3 promoter	TROY NFkB inh
CCCCN(CCCC)S(=O)(=O)c1ccc(NC(=O)c2ccc([N+](=O)[O-])cc2Cl)cc1	-22	63*	-17	22	18	31
O=C1CSC(=S)N1c1cccnc1	11	35	-17	16	22	3
O=C(CN1C(=O)/C(=C/c2ccccc2F)Sc2ccccc21)NCCCN1CCOCC1	1	-13	-6	12	-8	-17
Cc1cc(C)n(-c2ccc3cccc(NS(C)(=O)=O)c3n2)n1	14	-3	3	10	59*	2
Cc1cc(C(=O)CCl)c(C)n1Cc1ccco1	26	33	0	45	62*	11
CCCCCSc1nncc(=O)[nH]1	0	1	2	-9	2	-11
CC(=O)c1c(OC(=O)c2ccccc2Br)ccc2c(C)cc(=O)oc12	17	54*	-13	-3	17	37
CCCC1OC2CC3C4CCC5=CC(=O)C=CC5(C)C4C(O)CC3(C)C2(C(=O)O)O1 (configuration not stated)	29	13	32	74*	1	18
CN(C)C(=O)c1cc([N+](=O)[O-])cc([N+](=O)[O-])c1N(C)C	15	107*	-2	-2	2	9
COc1ccc(CC(N)c2csc(NC(=O)Nc3ccccc3C(C)C)n2)cc1 (configuration not stated)	3	-24	10	-28	100*	-16
CN1CCN(C2=Cc3cc(Cl)ccc3Sc3cc(F)ccc32)CC1	36	35	-23	30	94*	-1
Cc1cccc(C)c1OCc1cc(C(=O)NCC2COCCO2)no1 (configuration not stated)	-23	-14	-10	8	-36	-10
Cc1c(CCC(=O)N[C@@H](C)C(=O)O)c(=O)oc2cc3occ(-c4ccccc4)c3cc12	26	-2	-2	-2	6	10
O=C(Nc1nc(-c2ccc(F)cc2)cs1)C1CCN(C(=O)c2ccc(F)cc2)CC1	-9	57*	12	-48	0	30
CCc1noc(C)c1C(=O)Nc1cc(S(=O)(=O)N2CCCCC2)ccc1N(C)C	2	-20	0	4	16	-7
COc1cccc(/C=c2\s/c(=C\C(=O)C(C)(C)C)[nH]c2=O)c1	-36	56*	1	0	-2	15
CNC(=O)c1cc2ccc(OC)cc2oc1=O	-59	-9	-3	-12	-45	1
Cc1ccc(O)c(C2=Nc3ccccc3N=C(c3ccco3)C2)c1	2	22	-10	-6	-5	-14
COc1ccc(S(N)(=O)=O)cc1C(=O)OCC(=O)N1c2ccccc2NC(=O)C1(C)C	5	3	-7	-17	11	-4
NC(Cc1ccc(C(F)(F)F)cc1)c1csc(NC(=O)Nc2ccccc2Oc2ccccc2)n1 (configuration not stated)	19	27	-22	15	98*	7
CC1CCN(N=Nc2nc3c([nH]2)c(=O)n(C)c(=O)n3C)CC1	-44	13	14	-3	-31	-12
O=C(COC(=O)c1cc([N+](=O)[O-])ccc1Cl)NC1CCCC1	17	20	-2	-11	6	-8
CC(C)Oc1ccc(C(=O)Nc2nc3ccccc3[nH]2)cc1	55*	98*	-50*	-12	37	82*
Oc1cccc2c(NC(=S)Nc3ccc(SC(F)F)cc3)cccc12	-41	60*	-20	-9	-155	64*
Cc1c(C(=O)Nc2ccc(F)cc2)oc2ccc(S(=O)(=O)N3CC(C)CC(C)C3)cc12 (configuration not stated)	21	54*	-28	6	34	29
SMILES	HIF-2a block	TWEAK Fn14 block	KKLEB tox	CF NFkB block	Peg3 promoter	TROY NFkB inh
CC(C)(C)c1cc(N2CCOCC2)n2ncc(-c3ccccc3)c2n1	4	5	-7	26	10	18
COc1ccc(-n2ncc3c(N4CCN(c5cccc(C)c5C)CC4)ncnc32)cc1	11	-83	-20	-13	68*	8
O=C(NCCc1ccccc1)c1cccc(N2CCCC2=O)c1	22	83*	-2	-2	1	62*
CC(Sc1ccc(Cl)cc1)C(=O)Nc1ccc2c(c1)OCO2 (configuration not stated)	-36	-7	-4	-1	-17	-22
O=c1c2cccc3c2c(nn1-c1ccccc1)-c1ccccc1-3	7	-42	2	-134	42	-3
O=C(NCCN1CCN(c2ccccc2)CC1)c1ccc2c(c1)[nH]c(=S)n1c3ccccc3nc21	27	-13	0	13	50*	5
COc1cc(NS(=O)(=O)c2ccc(OC)c(OC)c2)cc(OC)c1	5	7	11	0	52*	-2
CCCc1ccc2oc(C(=O)NCc3nnc(C)o3)c(C)c2c1	-225	0	16	-36	-300	-35
COCCCN=C1NN=C(c2cc(C)n(Cc3ccco3)c2C)CS1	-68	10	-8	22	-73	2
CCc1cccc2c(C(=O)CN3C(=O)NC(C)(c4cccc5ccccc45)C3=O)c[nH]c12 (configuration not stated)	-3	-2	-8	-10	60*	33
COc1ccc(NC(=O)c2oc3ccc(S(=O)(=O)N4CCC5(CC4)OCCO5)cc3c2C)cc1	1	53*	-19	-11	69*	29
COC(=O)c1ccc(SCC(=O)NC2CCCCC2)c([N+](=O)[O-])c1	13	-27	9	0	-1	-19
Cc1cc(C)cc(OCC(=O)Nc2cccc(-c3nnc(-c4ccco4)o3)c2)c1	-102	68*	-10	-44	58*	57*
CCc1ccc(OCc2n[nH]c(=S)n2C(C)CCCC(C)C)cc1 (configuration not stated)	8	6	23	-2	111*	-9
Cc1nc(SCC(=O)Nc2ccc(F)cc2)c(C#N)c(C)c1CC(=O)c1ccc(Br)cc1	9	-156	-35	33	91*	-4
CCNc1nc(CN2CCCCC2)nc2scc(-c3ccccc3)c12	12	8	-2	-1	11	23
Nc1c(S(=O)(=O)c2cccs2)c2nc3ccccc3nc2n1Cc1ccc2c(c1)OCO2	12	42	12	-12	38	15
COc1ccc(CNCCC(c2ccc(F)cc2)c2ccc(OC(C)C)cc2)cc1OC (configuration not stated)	13	-15	-1	9	110*	2

Screening results from PubChem BioAssay.
